# Data published in PubChem BioAssay.
# A number with no mark means an inactive call. The rule behind the calls is not given here.
# Biological target: Pantothenate synthetase (Mycobacterium tuberculosis (strain ATCC 25618 / H37Rv)) (UniProt P9WIL5)
# Experiment: Coupled enzyme confirmation of inhibitors against recombinant Mtb PanC (AID 375);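 note: 0% = full reaction with vehicle and 100% = no enzyme background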
# Settings: coupled enzyme assay; at 10 µM, active compounds read high
# Pantothenate synthetase (Mycobacterium tuberculosis (strain ATCC 25618 / H37Rv)), sequence (P9WIL5 whole entry, looked up): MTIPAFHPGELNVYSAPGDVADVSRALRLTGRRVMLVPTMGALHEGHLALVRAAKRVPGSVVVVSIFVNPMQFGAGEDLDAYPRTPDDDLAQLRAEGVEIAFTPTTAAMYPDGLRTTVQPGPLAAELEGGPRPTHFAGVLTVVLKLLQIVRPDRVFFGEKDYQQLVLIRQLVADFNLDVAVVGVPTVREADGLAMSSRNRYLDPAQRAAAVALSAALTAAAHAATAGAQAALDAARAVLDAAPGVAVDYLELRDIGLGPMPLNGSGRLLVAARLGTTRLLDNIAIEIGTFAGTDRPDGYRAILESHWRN
row,SMILES,inhibition
1,CCOC(=O)c1ccc(S(=O)(=O)Nc2cc(C(C)(C)C)no2)cc1,2%
2,Cc1onc(-c2ccccc2)c1C(N)=O,0%
3,O=C(CSc1ccccc1C(=O)NCCCN1CCCC1=O)NCc1ccco1,5%
4,O=C(CSc1ncnc2c1oc1ccccc12)Nc1ccccc1C(F)(F)F,0%
5,Cc1cc2c(cc(C(=O)OCC(=O)NCc3cccs3)n2C(C)C)o1,0%
6,Cc1cccc(NC(=O)c2cc(NC(=O)c3ccco3)ccc2N2CCCCC2)c1,2%
7,O=C(Nc1ccc(CN2CCCCC2)cc1)c1ccc2c(c1)OCO2,3%
8,O=C(O)CCc1ccc(-c2ccc(F)cc2)n1CC(=O)O,0%
9,Nc1nc(Nc2ccc(Cl)cc2Cl)nc(C(F)(F)F)n1,0%
10,Cc1cc(C)n(C(=O)C23CC4CC(CC(C4)C2)C3)n1,0%
11,COCCOC(=O)c1c(C)nc(SCC(=O)Nc2ccc(OC)cc2)c(C#N)c1-c1ccco1,0%
12,CCOC(=O)c1oc2ccccc2c1NC(=O)COC,0%
13,Cc1nc2c(o1)CCc1ccccc1C2O (stereo not given),0%
14,O=C(NCCC1=CCCCC1)C1CCN(S(=O)(=O)c2cccc3nsnc23)CC1,10%
15,CCN1CCN(c2nc3c(c(=O)[nH]c(=O)n3C)n2CCSc2nc3ccccc3s2)CC1,3%
16,O=C(Cn1nc(Cc2cccnc2)c2ccccc2c1=O)NCC1CCCO1 (stereo not given),0%
17,COc1ccccc1N1CCN(C(=O)c2oc3cc(C)c(C)cc3c2C)CC1,0%
18,CCOc1ccccc1-c1nc(-c2ccc(NC(=O)Cc3ccccc3OC)cc2)no1,2%
19,CC1(c2ccncc2)Nc2ccccc2-c2nc3ccccc3n21 (stereo not given),0%
20,COC(=O)c1[nH]c2ccc(C)cc2c1NC(=O)CN1CCCc2ccccc21,3%

row,SMILES,inhibition
1,COc1ccc(OC)c(N(CC(=O)Nc2cccnc2)S(=O)(=O)c2ccc(OC)c(OC)c2)c1,0%
2,CC(=O)Nc1c(C(=O)O)[nH]c2ccccc12,0%
3,Cc1cc(Nc2ccccc2)n(CCC#N)n1,14%
4,Cc1noc(C)c1C(=O)N1CCN(C(=O)c2sc3cc(Cl)ccc3c2Cl)CC1,7%
5,Cc1ccc(-n2ncc3c(N4CCCC(C)C4)ncnc32)c(C)c1 (stereo not given),5%
6,CN(c1ccc(OCc2nnc(-c3ccccc3)o2)cc1)S(=O)(=O)c1ccccc1,0%
7,O=C(NC(=O)c1ccc(Cl)cc1)Nc1cc(N2CCCCC2)ncn1,0%
8,O=C(CNS(=O)(=O)c1ccc(Br)s1)N1CCN(c2ncccn2)CC1,0%
9,CSCCC(N=CC1=C(O)CC(C)(C)CC1=O)C(=O)O (stereo not given),2%
10,Cn1c(=O)n(CC(=O)OCc2ccccc2)c(=O)c2c1nc1n2CCCN1C1CCCCC1,0%
11,Cc1cc(N2C(=O)CC(N3CCN(c4ccc(C(=O)c5cccs5)cc4)CC3)C2=O)no1 (stereo not given),0%
12,COc1cc(C2Nc3cccc4cccc(c34)N2)cc(OC)c1O,0%
13,O=C(Nc1nnc(COc2ccc(F)cc2)s1)c1cccs1,5%
14,COC(=O)c1sc2ccccc2c1NC(=O)c1cccs1,2%
15,COc1ccc(CCNS(=O)(=O)c2ccc3c(c2)CCN3C(=O)CCC(=O)O)cc1OC,0%
16,O=C1N=C(N2CCOCC2)CS1,0%
17,CCCCOc1ccc(S(=O)(=O)n2c(C)nc3ccccc32)cc1,0%
18,O=C(CCc1nc2ccccc2[nH]1)Nc1ccc2c(c1)OCO2,0%
19,CCNC(=O)CC(=O)Nc1ccccc1C(=O)O,0%
20,CCOC(=O)N1CCN(S(=O)(=O)c2ccc(F)c(C(=O)Nc3cc(C)cc(C)c3)c2)CC1,7%
